Test results taken from PubChem BioAssay (EPA / NIEHS).
“And” between values parts separate entries of the source, which are not always exact repeats. Equal values may be shown once. Some structures have more than one record in an assay (separate samples or runs), and their calls can disagree. The source made the active and inactive calls. How the source made its calls: active means hit-call score of the fitted dose curve at least 0.9, where 1 is the maximum; inactive means score below 0.9.

What was measured:
[1] = read-out: Interferon-inducible T-cell alpha chemoattractant (ITAC), CXCL11 (gene 6373); experiment: BSK_BE3C_ITAC: BioMAP Diversity Plus: BE3C Assay for Interferon-inducible T-cell alpha chemoattractant (ITAC) Biomarker Activity (AID 2284279); details: primary human bronchial epithelial cells
How it was run: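 ELISA for I-TAC in primary human bronchial epithelial cultures 24 h post-treatment, fitted relative to DMSO baseline in positive direction. Cytotoxicity checked in parallel cultures by sulforhodamine B protein staining.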

[2] = read-out: Interleukin-8 (IL8), CXCL8 (gene 3576); experiment: BSK_BE3C_IL8: BioMAP Diversity Plus: BE3C Assay for Interleukin-8 (IL8) Biomarker Activity (AID 2284280); details: primary human bronchial epithelial cells
How it was run: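 ELISA read-out of IL-8 in human lung bronchial epithelial primary cell cultures, 24 h post-dosing; endpoint analysed as signal increase relative to DMSO baseline.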

[3] = read-out: Epidermal growth factor receptor (EGFR), EGFR (gene 1956); experiment: BSK_BE3C_EGFR: BioMAP Diversity Plus: BE3C Assay for Epidermal growth factor receptor (EGFR) Biomarker Activity (AID 2284281); details: primary human bronchial epithelial cells
How it was run: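 Primary human lung bronchial epithelial cells; compound, 24 h; EGFR measured by ELISA; positive-direction fit vs DMSO baseline.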

KRT18 (gene 3875) = experiment: BSK_BE3C_Keratin818: BioMAP Diversity Plus: BE3C Assay for Keratin 818 Biomarker Activity (AID 2284282); details: primary human bronchial epithelial cells
How it was run: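 Chemicals are added to human lung bronchial epithelial primary cells (BE3C system) and incubated 24 h. Keratin 8/18 is then measured by ELISA, with parallel SRB total-protein staining gauging overt cytotoxicity.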

[4] = read-out: Matrix Metallopeptidase 9 (MMP9), MMP9 (gene 4318); experiment: BSK_BE3C_MMP9: BioMAP Diversity Plus: BE3C Assay for Matrix Metallopeptidase 9 (MMP9) Biomarker Activity (AID 2284283); details: primary human bronchial epithelial cells
How it was run: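 MMP9 is measured by ELISA after a 24 h compound exposure of primary human bronchial epithelial cultures. Parallel SRB staining gives overt cytotoxicity. Values fitted in the positive direction against DMSO.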

[5] = read-out: Plasminogen activator inhibitor-1 (PAI1), SERPINE1 (gene 5054); experiment: BSK_CASM3C_PAI1: BioMAP Diversity Plus: CASM3C Assay for Plasminogen activator inhibitor-1 (PAI1) Biomarker Activity (AID 2284284); details: primary human coronary artery smooth muscle cells;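 further: PAI-1 protein level measured by ELISA 24 h after dosing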
[6] = read-out: Monocyte Chemoattractant Protein-1 (MCP1), CCL2 (gene 6347); experiment: BSK_hDFCGF_MCP1: BioMAP Diversity Plus: hDFCGF Assay for Monocyte Chemoattractant Protein-1 (MCP1) Biomarker Activity (AID 2284285); details: primary human foreskin fibroblasts
How it was run: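 Human foreskin fibroblasts (hDFCGF system) were exposed to compound and secreted MCP-1 was measured by ELISA after 24 hours. Activity was fitted relative to DMSO. Cytotoxicity was checked by SRB total-protein staining in parallel cultures.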

[7] = read-out: Vascular cell adhesion molecule 1 (VCAM1), VCAM1 (gene 7412); experiment: BSK_IMphg_VCAM1: BioMAP Diversity Plus: IMphg Assay for Vascular cell adhesion molecule 1 (VCAM1) Biomarker Activity (AID 2284286); details: primary human endothelial cells with macrophages
How it was run: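 Human venular endothelial cells co-cultured with macrophages; VCAM-1 quantified by ELISA 24 h after dosing, fitted in the positive direction against DMSO. Cytotoxicity was checked in parallel cultures by SRB total-protein staining (0.1% SRB after 10% TCA fixation, 560 nm).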

[8] = read-out: Intercellular Adhesion Molecule 1 (ICAM1), ICAM1 (gene 3383); experiment: BSK_hDFCGF_ICAM1: BioMAP Diversity Plus: hDFCGF Assay for Intercellular Adhesion Molecule 1 (ICAM1) Biomarker Activity (AID 2284287); details: primary human foreskin fibroblasts
How it was run: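 Primary human foreskin fibroblasts (hDFCGF system) dosed with chemical; ICAM-1 quantified by ELISA at 24 h relative to DMSO. Parallel SRB total-protein staining to assess overt cytotoxicity.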

CD40, CD40 (gene 958) = experiment: BSK_IMphg_CD40: BioMAP Diversity Plus: IMphg Assay for CD40 Biomarker Activity (AID 2284288); details: primary human endothelial cells with macrophages
How it was run: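 Venular endothelial cells co-cultured with macrophages (human primary), CD40 measured by ELISA 24 h after dosing. Positive-direction fit vs DMSO baseline; cytotoxicity tracked by SRB total-protein staining in parallel cultures.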

Row | Structure (SMILES) | outcome [1] | outcome [2] | outcome [3] | outcome (KRT18 (gene 3875)) | outcome [4] | outcome [5] | outcome [6] | outcome [7] | outcome [8] | outcome (CD40, CD40 (gene 958)) | AC50 (CD40, CD40 (gene 958)) | AC50 [1] | AC50 [2] | AC50 [4] | AC50 [5] | AC50 [6] | AC50 [7] | AC50 [8] | AC50 [3] | AC50 (KRT18 (gene 3875))
1 | OCC(F)(F)C(F)(F)C(F)(F)CO | inactive | inactive | inactive | inactive | inactive | inactive | inactive | inactive | inactive | inactive |  |  |  |  |  |  |  |  |  | 
2 | NC(=O)C(F)(F)C(F)(F)C(F)(F)C(F)F | inactive | inactive | inactive | inactive | inactive | inactive | inactive | inactive | inactive | inactive |  |  |  |  |  |  |  |  |  | 
3 | OCC(O)CC(F)(F)C(F)(F)C(F)(F)C(F)(F)C(F)(F)C(F)(F)C(F)(F)C(F)(F)F (stereo not given) | inactive | inactive | inactive | inactive | inactive | inactive | inactive | inactive | inactive | inactive |  |  |  |  |  |  |  |  |  | 
4 | O=C(O)CCC(F)(F)C(F)(F)C(F)(F)F | inactive | inactive | inactive | inactive | inactive | inactive | inactive | inactive | inactive | inactive | 220 nM (active) |  |  |  |  |  |  |  |  | 
5 | OCCCCC(F)(F)C(F)(F)C(F)(F)C(F)(F)F | inactive | inactive | inactive | inactive | inactive | inactive | inactive | inactive | inactive | inactive |  |  |  |  |  |  |  |  |  | 
6 | OCC(O)CC(F)(F)C(F)(F)C(F)(F)C(F)(F)F (stereo not given) | inactive | inactive | inactive | inactive | inactive | inactive | inactive | inactive | inactive | inactive |  |  |  |  |  |  |  |  |  | 
7 | NC(O)(C(F)(F)F)C(F)(F)F | inactive | inactive | inactive | inactive | inactive | inactive | inactive | inactive | inactive | inactive |  |  |  |  |  |  |  |  |  | 
8 | C=CC(=O)OCC(F)(F)C(F)(F)C(F)(F)COC(=O)C=C |  |  | inactive | inactive |  |  |  |  |  |  | 22.6 µM (active) and 23.9 µM (active) | 45 µM (active) and 43 µM (active) | 13.2 µM (active) and 8.09 µM (active) | 8.23 µM (active) and 8.72 µM (active) | 46 µM (active) and 48.8 µM (active) | 2.84 µM (active) and 2.59 µM (active) | 35 µM (active) and 40 µM (active) | 2.6 µM (active) and 2.45 µM (active) |  | 
9 | CN(C(=O)C(F)(F)C(F)(F)C(F)(F)F)[Si](C)(C)C | inactive | inactive | inactive | inactive | inactive | inactive | inactive | inactive | inactive | inactive |  |  |  |  |  |  |  |  |  | 
10 | OCC(F)(F)C(F)(F)C(F)(F)C(F)(F)C(F)(F)C(F)(F)C(F)(F)C(F)(F)CO |  |  |  | inactive |  | inactive |  |  |  |  | 46.5 µM (active) and 41.2 µM (active) | 39.6 µM (active) and 31.6 µM (active) | 19.7 µM (active) and 5.95 µM (active) | 34.8 µM (active) and 22.1 µM (active) |  | 51 µM (active) and 42.3 µM (active) | 51.5 µM (active) and 54.6 µM (active) | 54.5 µM (active) and 46.2 µM (active) | 30 µM (active) and 25.2 µM (active) | 
11 | NC(=O)C(F)(F)C(F)(F)C(F)(F)C(F)(F)C(F)(F)C(F)(F)C(F)(F)F | inactive | inactive | inactive | inactive | inactive | inactive | inactive | inactive | inactive | inactive |  |  |  |  |  |  |  |  |  | 
12 | O=C(Cl)C(F)(F)C(F)(F)C(F)(F)C(F)(F)C(F)(F)C(F)(F)F | inactive | inactive | inactive | inactive | inactive | inactive | inactive | inactive | inactive | inactive |  |  |  |  |  |  |  |  |  | 
13 | FC(F)(F)C(F)(F)C(F)(F)CC1CO1 (stereo not given) | inactive | inactive | inactive | inactive | inactive | inactive | inactive | inactive | inactive | inactive |  |  |  |  |  |  |  |  |  | 
14 | O=C(F)C1(F)C(F)(F)C(F)(F)C(F)(F)C(F)(F)C1(F)F | inactive | inactive | inactive | inactive | inactive | inactive | inactive | inactive | inactive | inactive |  |  |  |  |  |  |  |  |  | 
15 | OCC(F)(F)C(F)(F)C(F)(F)C(F)(F)C(F)(F)C(F)(F)CO | inactive | inactive | inactive | inactive | inactive | inactive | inactive | inactive | inactive | inactive |  |  |  |  |  |  |  |  |  | 
16 | O=C(O)C(F)(F)C(F)(F)C(F)(F)C(F)(F)C(F)(F)C(F)(F)C(F)F | inactive | inactive | inactive | inactive | inactive | inactive | inactive | inactive | inactive | inactive |  |  |  |  |  |  |  |  |  | 
17 | O=C(O)C(F)(F)C(F)(F)C(F)(F)C(=O)O | inactive | inactive | inactive | inactive | inactive | inactive | inactive | inactive | inactive | inactive | 43100 nM (active) |  |  |  |  |  |  |  |  | 
18 | OCCCC(F)(F)C(F)(F)C(F)(F)C(F)(F)C(F)(F)C(F)(F)C(F)(F)C(F)(F)F |  |  |  |  |  |  |  |  |  |  | 10.1 µM (active) and 10.9 µM (active) | 50.2 µM (active) and 51.8 µM (active) | 11.4 µM (active) and 8.23 µM (active) | 50 µM (active) and 48.2 µM (active) | 48.3 µM (active) and 45.4 µM (active) | 7.74 µM (active) and 7.47 µM (active) | 18 µM (active) and 17.8 µM (active) | 15.3 µM (active) and 9.92 µM (active) | 33 µM (active) and 21.3 µM (active) | 39.6 µM (active) and 42.8 µM (active)
19 | CCN=C1C=CC(=C(c2ccc(N(CC)CC)cc2)c2ccc(N(CC)CC)cc2)c2ccccc21 |  |  | inactive |  |  |  |  |  |  |  |  | 2.7 µM (active) and 2.3 µM (active) | 4.21 µM (active) and 3.7 µM (active) | 1.07 µM (active) and 490 nM (active) | 5.67 µM (active) and 5.38 µM (active) | 1.63 µM (active) and 1.44 µM (active) |  | 1.9 µM (active) and 1.77 µM (active) |  | 1.61 µM (active) and 1.51 µM (active)
20 | OC(O)C(F)(F)C(F)(F)F | inactive | inactive | inactive | inactive | inactive | inactive | inactive | inactive | inactive | inactive |  |  |  |  |  |  |  |  |  | 
21 | NCC(F)(F)C(F)(F)C(F)(F)C(F)(F)C(F)(F)C(F)(F)F | inactive | inactive | inactive | inactive | inactive | inactive | inactive | inactive | inactive | inactive |  |  |  |  |  |  |  |  |  | 
22 | O=S(=O)(O)CCC(F)(F)C(F)(F)C(F)(F)C(F)(F)F | inactive | inactive | inactive | inactive | inactive | inactive | inactive | inactive | inactive | inactive |  |  |  |  |  |  |  |  |  | 
23 | CCOC(=O)CC(=O)C(F)(F)C(F)(F)F | inactive | inactive | inactive | inactive | inactive | inactive | inactive | inactive | inactive | inactive |  |  |  |  |  |  |  |  |  | 
